In PubChem BioAssay (EPA / NIEHS) one finds outcome and AC50 data, which are given here for 14 compounds.

Results filed as inconclusive are left out. The source holds several records for some structures; these can differ, active in one and inactive in another. Calls of active or inactive are those of the source. The calls were made as follows, unless noted: active = hit-call score of the fitted dose curve at least 0.9, where 1 is the maximum; inactive = score below 0.9.

A short description of test [1]: ATG_M_06_TRANS: Attagene TRANS-FACTORIAL HepG2 Assay for M06 Transcription Factor (Internal Marker) (AID 2282983; active = hit-call score of the fitted dose curve at least 0.9, where 1 is the maximum;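 also: reporter transcript level by RT-PCR then capillary electrophoresis fluorescence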). The conditions noted are these: HepG2 Attagene TRANS M06 internal marker reporter. In a few lines:
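mRNA levels of a reporter transcript, quantified as FAM fluorescence on capillary electrophoresis, served as readout. HepG2 cells expressing exogenous GAL4-chimera reporter constructs were exposed for 24 h. Gain of signal over DMSO was evaluated.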

The nature of test [2]: ATG_M_32_TRANS: Attagene TRANS-FACTORIAL HepG2 Assay for M32 Transcription Factor (Internal Marker) (AID 2282984; active = hit-call score of the fitted dose curve at least 0.9, where 1 is the maximum;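 also: transcript level of a background control reporter unit measured by RT-PCR and capillary electrophoresis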). The conditions noted are these: HepG2 Attagene TRANS M32 internal marker reporter. In a few lines: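 Fluorescence-detected mRNA induction, HepG2 liver cells, 24 h after dosing. Multiple GAL4-UAS reporter units introduced by transient transfection; background-control endpoint analysed for gain of signal against DMSO.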

Test [3] addresses Nuclear receptor subfamily 4 group A member 2 (Homo sapiens) (UniProt P43354). The experiment in a line: ATG_NURR1_TRANS: Attagene TRANS-FACTORIAL HepG2 Assay for human Nuclear Receptor Related Protein 1 (NURR1) (AID 2282985; active = hit-call score of the fitted dose curve at least 0.9, where 1 is the maximum). The conditions noted are these: HepG2 Attagene TRANS reporter, mRNA readout. In a few lines: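 Chimeric NR-Gal4 proteins were expressed in human HepG2 cells bearing GAL4-UAS reporter units, and induced reporter mRNA was quantified 24 h post-dosing by RT-PCR and capillary electrophoresis.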

Test [4] concerns the target Transcriptional activator Myb (Homo sapiens) (UniProt P10242). The test can be described thus: ATG_Myb_CIS: Attagene CIS-FACTORIAL HepG2 Assay for human Myeloblastosis (Myb) Proto-Oncogene Transcription Factor (AID 2282986). The conditions noted are these: HepG2 Attagene CIS-FACTORIAL Myb reporter transcription; actives raise or lower the signal. In a few lines:
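HepG2 cells were transiently transfected with cis-regulated multiple reporter transcription units reflecting endogenous Myb activity, then exposed to compound for 24 hours. Reporter mRNA was measured by RT-PCR with capillary electrophoresis; bidirectional fitting versus DMSO baseline.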

Test [5] has as its target Nuclear respiratory factor 1 (Homo sapiens) (UniProt Q16656). The experiment in a line: ATG_NRF1_CIS: Attagene CIS-FACTORIAL HepG2 Assay for human Nuclear Respiratory Factor 1 (NRF1) Orphan Gene (AID 2282987). The conditions noted are these: HepG2 NRF1 cis-element reporter, Attagene multiplex; actives raise or lower the signal. In short, it runs like this:
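HepG2 cells transiently transfected with multiple reporter transcription units under cis-regulatory promoter control, so endogenous transcription-factor activity is read. After 24 h compound exposure, reporter mRNA quantified by RT-PCR, fluorescent labelling, HpaI digestion and capillary electrophoresis; bidirectional fitting versus DMSO.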

Test [6] is described as follows: ATG_NFI_CIS: Attagene CIS-FACTORIAL HepG2 Assay for human Nuclear Factor I (NFI) (AID 2282989). The conditions noted are these: HepG2 cis-regulatory reporter, NFI response element transcription; actives raise or lower the signal. In short, it runs like this: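 After transient transfection of HepG2 with cis-promoter reporter constructs and 24 h dosing, RNA is reverse-transcribed, amplified, 6-FAM end-labelled and HpaI-digested before capillary analysis. Bidirectional curve fitting against DMSO.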

Test [7] has as its target Myc proto-oncogene protein (Homo sapiens) (UniProt P01106). The experiment in a line: ATG_Myc_CIS: Attagene CIS-FACTORIAL HepG2 Assay for human Myelocytomatosis (Myc) Proto-Oncogene Transcription Factor (AID 2282990). The conditions noted are these: HepG2, Attagene cis-reporter transcription factor activity; actives raise or lower the signal. In a few lines: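 HepG2 cells transiently transfected with multiple cis-promoter-driven reporter transcription units, so endogenous TF activity is read. After 24 h compound exposure, reporter mRNA was quantified by RT-PCR, 6-FAM labelling, HpaI digestion and capillary electrophoresis; bidirectional fit versus DMSO.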

A short description of test [8]: ATG_NF_kB_CIS: Attagene CIS-FACTORIAL HepG2 Assay for human Nuclear Factor Kappa B (NF-kB) (AID 2282991). The conditions noted are these: HepG2 Attagene cis-factorial NF-kB reporter mRNA; actives raise or lower the signal. In a few lines:
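HepG2 cells transiently transfected with multiplexed cis-element reporter units measuring endogenous transcription factor activity; reporter mRNA read 24 h after dosing by RT-PCR, fluorescent labelling, HpaI digestion and capillary electrophoresis. Bidirectional fit against DMSO baseline.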

Test [9] in a line: ATG_NRF2_ARE_CIS: Attagene CIS-FACTORIAL HepG2 Assay for human Nuclear Factor Erythroid 2 Related Factor 2 (NFR2) response to Antioxidant Response Elements (ARE) (AID 2282992). The conditions noted are these: HepG2 Attagene ARE/NRF2 reporter, transcription factor activity; actives raise or lower the signal. In short, it runs like this: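 Readout: reporter mRNA quantified by RT-PCR plus FAM-labelled primer extension, HpaI digestion and capillary electrophoresis, 24 h after dosing transfected HepG2 cells. Gain or loss of signal is fitted bidirectionally against DMSO baseline.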

Test [10] in a line: ATG_Oct_MLP_CIS: Attagene CIS-FACTORIAL HepG2 Assay for human Octamer-Binding Transcription Factor (Oct) (AID 2282993). The conditions noted are these: HepG2 Attagene cis-factorial Oct reporter, mRNA; actives raise or lower the signal. In a few lines: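 Cells of the HepG2 line express promoter-controlled reporter sequences whose mRNA levels, after 24 h treatment, are measured by RT-PCR and capillary electrophoresis. Increases and decreases are scored relative to DMSO.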

For test [11], the target named is Cellular tumor antigen p53 (Homo sapiens) (UniProt P04637). The experiment in a line: ATG_p53_CIS: Attagene CIS-FACTORIAL HepG2 Assay for human p53 Transcription Factor (AID 2282994). The conditions noted are these: HepG2 p53 cis-element reporter, Attagene mRNA; actives raise or lower the signal. In short, it runs like this:
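Read-out: reporter mRNA by RT-PCR plus capillary electrophoresis with fluorescence detection. Human HepG2 liver cells carried transfected multi-reporter cis-element constructs, dosed 24 h. Gain or loss of signal fitted bidirectionally against DMSO control.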

Test [12] can be described thus: BSK_3C_TissueFactor: BioMAP Diversity Plus: 3C Assay for Tissue Factor Biomarker Activity (AID 2282997). The conditions noted are these: BioMAP 3C HUVEC, tissue factor biomarker readout; actives raise or lower the signal. In a few lines:
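Tissue Factor measured by ELISA, 24 h after treatment of primary HUVEC in the BioMAP 3C setting.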

The nature of test [13]: BSK_3C_uPAR: BioMAP Diversity Plus: 3C Assay for Urokinase-type plasminogen activator receptor (uPAR) Biomarker Activity (AID 2282998). The conditions noted are these: BioMAP 3C HUVEC, uPAR biomarker ELISA; actives raise or lower the signal. In short, it runs like this:
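Endothelial primary cells of human umbilical vein origin received test chemical; 24 h later uPAR was assayed by ELISA. Fitting was bidirectional, DMSO as negative control.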
(In an ELISA, binding on a coated surface is turned into a signal by an enzyme label.)

The nature of test [14]: BSK_3C_VCAM1: BioMAP Diversity Plus: 3C Assay for Vascular cell adhesion molecule 1 (VCAM1) Biomarker Activity (AID 2282999). The conditions noted are these: BioMAP 3C HUVEC, VCAM1 ELISA, cytokine-stimulated; actives raise or lower the signal. In a few lines: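 Vascular primary endothelium (human umbilical vein) was exposed to chemicals and assayed 24 h later. VCAM-1 levels came from ELISA, with DMSO serving as baseline for bidirectional fitting.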

Test [15] addresses Hepatocyte nuclear factor 4-alpha (Homo sapiens) (UniProt P41235). The test can be described thus: ATG_HNF4a_TRANS: Attagene TRANS-FACTORIAL HepG2 Assay for human Hepatocyte Nuclear Factor 4 alpha (HNF4a) (AID 2282982; active = hit-call score of the fitted dose curve at least 0.9, where 1 is the maximum). The conditions noted are these: HepG2 HNF4a transactivation reporter, mRNA readout. In a few lines: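 Using HepG2 liver cells transfected with GAL4-UAS reporter units, chemical-induced mRNA increases were assessed after 24 hours. Fluorescent RT-PCR fragments were separated by capillary electrophoresis and compared with DMSO negative controls.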

Nuclear receptor subfamily 4 group A member 2 (Homo sapiens), sequence (P43354 whole entry, looked up, the tested form may be a part): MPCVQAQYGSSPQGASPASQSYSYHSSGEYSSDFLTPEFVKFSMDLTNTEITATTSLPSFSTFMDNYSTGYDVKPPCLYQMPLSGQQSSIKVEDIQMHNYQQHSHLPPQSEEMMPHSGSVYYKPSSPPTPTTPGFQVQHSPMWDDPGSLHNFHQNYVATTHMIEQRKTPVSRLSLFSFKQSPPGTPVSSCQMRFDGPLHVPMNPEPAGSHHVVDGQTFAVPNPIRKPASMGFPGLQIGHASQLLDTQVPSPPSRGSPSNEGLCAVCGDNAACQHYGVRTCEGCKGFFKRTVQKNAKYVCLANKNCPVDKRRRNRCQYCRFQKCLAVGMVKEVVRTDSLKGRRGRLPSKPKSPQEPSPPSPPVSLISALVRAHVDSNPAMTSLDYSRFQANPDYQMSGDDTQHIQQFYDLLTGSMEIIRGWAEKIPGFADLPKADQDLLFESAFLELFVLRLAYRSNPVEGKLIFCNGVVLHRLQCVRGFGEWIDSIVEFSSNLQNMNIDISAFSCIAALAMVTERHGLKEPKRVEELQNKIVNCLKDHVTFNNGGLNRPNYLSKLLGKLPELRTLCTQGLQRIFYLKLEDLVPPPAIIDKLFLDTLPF
Transcriptional activator Myb (Homo sapiens), sequence (P10242 whole entry, looked up): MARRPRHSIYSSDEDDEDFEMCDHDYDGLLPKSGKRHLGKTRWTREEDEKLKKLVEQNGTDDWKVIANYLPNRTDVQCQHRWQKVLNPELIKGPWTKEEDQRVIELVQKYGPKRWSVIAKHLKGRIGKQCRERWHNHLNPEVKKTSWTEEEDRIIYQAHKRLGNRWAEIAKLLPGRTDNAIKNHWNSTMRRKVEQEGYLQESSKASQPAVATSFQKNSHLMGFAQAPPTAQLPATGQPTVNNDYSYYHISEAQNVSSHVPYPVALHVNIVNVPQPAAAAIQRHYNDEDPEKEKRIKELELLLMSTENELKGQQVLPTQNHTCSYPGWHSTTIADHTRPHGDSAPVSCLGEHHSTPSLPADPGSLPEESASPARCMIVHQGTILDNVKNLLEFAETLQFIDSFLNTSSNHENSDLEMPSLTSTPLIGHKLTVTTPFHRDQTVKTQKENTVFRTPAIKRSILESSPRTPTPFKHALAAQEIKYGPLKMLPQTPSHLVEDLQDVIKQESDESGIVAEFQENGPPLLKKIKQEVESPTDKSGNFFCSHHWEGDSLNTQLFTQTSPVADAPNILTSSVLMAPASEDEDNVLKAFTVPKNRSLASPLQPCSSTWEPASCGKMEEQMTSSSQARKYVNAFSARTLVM
Myc proto-oncogene protein (Homo sapiens), sequence (P01106 whole entry, looked up): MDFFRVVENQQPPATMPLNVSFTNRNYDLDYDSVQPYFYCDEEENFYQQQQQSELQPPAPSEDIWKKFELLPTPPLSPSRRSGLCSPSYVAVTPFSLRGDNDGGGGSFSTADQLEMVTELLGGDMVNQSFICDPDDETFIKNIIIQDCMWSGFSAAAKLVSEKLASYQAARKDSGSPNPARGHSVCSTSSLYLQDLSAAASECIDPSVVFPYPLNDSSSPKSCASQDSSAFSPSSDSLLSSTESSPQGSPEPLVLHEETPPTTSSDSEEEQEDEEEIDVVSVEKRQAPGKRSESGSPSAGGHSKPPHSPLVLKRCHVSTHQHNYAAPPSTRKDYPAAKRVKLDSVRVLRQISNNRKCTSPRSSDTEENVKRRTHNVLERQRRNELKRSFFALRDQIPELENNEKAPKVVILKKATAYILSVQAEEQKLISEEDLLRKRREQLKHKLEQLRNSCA
Cellular tumor antigen p53 (Homo sapiens), sequence (P04637 whole entry, looked up): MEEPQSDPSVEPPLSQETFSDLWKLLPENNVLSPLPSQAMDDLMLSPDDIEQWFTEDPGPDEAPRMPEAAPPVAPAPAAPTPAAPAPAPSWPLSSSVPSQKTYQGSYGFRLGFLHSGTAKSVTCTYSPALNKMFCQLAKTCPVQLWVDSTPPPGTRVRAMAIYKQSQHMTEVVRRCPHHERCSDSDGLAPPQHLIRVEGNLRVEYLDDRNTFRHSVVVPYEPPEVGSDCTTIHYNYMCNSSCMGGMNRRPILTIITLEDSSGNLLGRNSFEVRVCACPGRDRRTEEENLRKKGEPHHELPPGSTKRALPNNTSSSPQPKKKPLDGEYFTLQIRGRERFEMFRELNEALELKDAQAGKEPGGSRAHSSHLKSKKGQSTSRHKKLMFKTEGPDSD
Nuclear respiratory factor 1 (Homo sapiens), sequence (Q16656 whole entry, looked up): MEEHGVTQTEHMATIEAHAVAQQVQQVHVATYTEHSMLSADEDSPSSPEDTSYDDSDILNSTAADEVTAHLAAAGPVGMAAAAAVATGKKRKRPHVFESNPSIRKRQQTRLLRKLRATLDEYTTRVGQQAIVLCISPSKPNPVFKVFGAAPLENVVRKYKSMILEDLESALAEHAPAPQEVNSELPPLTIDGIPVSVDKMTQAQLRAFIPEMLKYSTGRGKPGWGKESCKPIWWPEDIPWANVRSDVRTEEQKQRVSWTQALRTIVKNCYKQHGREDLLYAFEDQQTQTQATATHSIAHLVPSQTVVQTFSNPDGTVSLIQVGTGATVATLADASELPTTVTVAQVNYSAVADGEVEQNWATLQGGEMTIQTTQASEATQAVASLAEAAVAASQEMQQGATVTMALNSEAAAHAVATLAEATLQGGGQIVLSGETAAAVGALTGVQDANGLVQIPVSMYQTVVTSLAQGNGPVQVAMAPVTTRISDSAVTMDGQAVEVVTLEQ
Hepatocyte nuclear factor 4-alpha (Homo sapiens), sequence (P41235 whole entry, looked up, the tested form may be a part): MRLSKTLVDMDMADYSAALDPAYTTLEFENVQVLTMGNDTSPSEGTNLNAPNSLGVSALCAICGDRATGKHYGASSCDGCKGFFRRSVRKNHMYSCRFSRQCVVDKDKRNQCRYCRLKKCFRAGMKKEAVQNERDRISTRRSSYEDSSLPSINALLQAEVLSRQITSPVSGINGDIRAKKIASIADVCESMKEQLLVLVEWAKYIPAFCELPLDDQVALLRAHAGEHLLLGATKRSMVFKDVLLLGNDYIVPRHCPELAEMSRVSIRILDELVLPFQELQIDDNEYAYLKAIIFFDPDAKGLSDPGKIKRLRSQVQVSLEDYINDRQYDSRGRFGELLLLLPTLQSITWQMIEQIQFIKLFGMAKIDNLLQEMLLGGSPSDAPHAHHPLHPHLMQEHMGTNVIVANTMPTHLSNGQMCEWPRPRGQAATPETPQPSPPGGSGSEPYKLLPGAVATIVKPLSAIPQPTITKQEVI

Take `CCCO`: the result in test [1], in test [2], in test [3], in test [4], in [5] and in test [6] was inactive. The compound was called inactive in [7], in [8], in test [9] and in test [10].
As to `[Na+]`, the call in test [3], in test [4], in test [5], in test [6], in [7] and in [8] was inactive. The result in [9], in [10] and in test [11] was inactive.
The AC50 is the midpoint of the concentration-response curve, whichever way the signal moves. Consider `CCCCCCCCCC(=O)OCC`, for which the outcome in test [1], in [3], in test [4], in [5], in test [7] and in test [9] was inactive. For the same compound, in test [11], the outcome was inactive. Also, the concentration at half-maximal activity (AC50) is 28.7 µM (active) in test [12], 29.1 µM (active) in test [13] and 32.5 µM (active) in [14].
For the compound `C=C(F)C(=O)OC(C(F)(F)F)C(F)(F)F`, the outcome in test [12], in test [13] and in test [14] was inactive.
Regarding `CCCCCC#CC(=O)OC`, the outcome in test [1], in test [2], in test [5], in [6], in [7] and in [10] was inactive. The compound was called inactive in [11]. For the same compound, the concentration at half-maximal activity (AC50) was 23.1 µM (active) in test [8] and 23.9 µM (active) in [9].
In the case of `OCC(F)(OC(F)(F)C(F)(OC(F)(F)C(F)(F)C(F)(F)F)C(F)(F)F)C(F)(F)F` (stereo not drawn), the result in test [12], in test [13] and in test [14] was inactive. In addition, in test [14], the half-maximal activity concentration (AC50) was 3.72 µM (active).
For `Cc1ccncc1`, the call in test [1], in test [4], in test [5], in test [6], in test [7] and in [9] was inactive. For the same compound, the outcome in [10] and in test [11] was inactive.
As to `O=C(O)c1ccco1`, the compound was classed as inactive in test [2], in test [4], in [5], in [6], in test [7] and in [11].
Consider `c1ccc(Sc2ccccc2)cc1`, for which the outcome in test [1], in [3], in [4], in test [5], in [6] and in test [7] was inactive. Also, the outcome in test [8], in [9] and in [10] was inactive. In addition, the AC50 in [12] was 33 µM (active); in test [13], 32 µM (active); in [14], 39.1 µM (active).
In the case of `C=C(C)C(=O)OCCC(F)(F)C(F)(F)C(F)(F)C(F)(F)C(F)(F)C(F)(F)C(F)(F)C(F)(F)F`, the outcome in test [12], in test [13] and in test [14] was inactive.
With `C=C(C)C(=O)OCCN(C)C`, the compound was classed as inactive in test [15], in test [3], in [4], in [5], in [6] and in test [7]. Further, the compound was classed as inactive in test [9], in test [10] and in [11].
Regarding `CC(C)N1C(=O)c2ccccc2C1=O`, the result in test [1], in test [4], in [5], in test [6], in test [7] and in test [8] was inactive. Further, the call in [9], in [10] and in test [11] was inactive.
For `Nc1ccn([C@H]2CC[C@@H](CO)O2)c(=O)n1`, the outcome in [4], in [5], in test [6], in test [7], in test [8] and in [9] was inactive.
In the case of `CCCc1ccc(N)cc1`, the call in [4], in test [5], in [8], in test [9] and in test [11] was inactive.
